The target in assay [1] is Transcription factor E2F1 (Homo sapiens) (UniProt Q01094). The experiment in a line: ATG_E2F_CIS: Attagene CIS-FACTORIAL HepG2 Assay for human E2F Transcription Factor 1 (AID 2282935). The following applies: HepG2 Attagene cis-reporter, E2F reporter RNA transcripts; actives raise or lower the signal. The method, boiled down: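 First, HepG2 cells were transfected with reporter transcription units. Next, they were dosed for 24 h. Then RNA was isolated, converted to cDNA, PCR-amplified, FAM-labeled, HpaI-digested and analyzed by capillary electrophoresis.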
Chain of Transcription factor E2F1 (Homo sapiens) (Q01094 whole entry, looked up): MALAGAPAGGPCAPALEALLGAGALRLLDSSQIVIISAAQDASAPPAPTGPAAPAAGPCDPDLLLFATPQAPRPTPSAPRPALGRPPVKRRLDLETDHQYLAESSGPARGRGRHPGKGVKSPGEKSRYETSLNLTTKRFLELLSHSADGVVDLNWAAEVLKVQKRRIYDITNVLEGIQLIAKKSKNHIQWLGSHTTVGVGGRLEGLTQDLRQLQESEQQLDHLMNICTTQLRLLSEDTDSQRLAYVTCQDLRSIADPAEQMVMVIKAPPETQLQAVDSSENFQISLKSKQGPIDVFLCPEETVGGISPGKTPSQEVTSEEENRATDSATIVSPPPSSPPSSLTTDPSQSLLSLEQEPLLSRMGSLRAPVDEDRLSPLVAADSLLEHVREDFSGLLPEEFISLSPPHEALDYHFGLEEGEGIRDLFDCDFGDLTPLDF

Assay [2] is described as follows: ATG_E_Box_CIS: Attagene CIS-FACTORIAL HepG2 Assay for human Enhancer Box (E-box) (AID 2282936). The following applies: HepG2 E-box cis-reporter transcription, actives raise or lower the signal. The method, boiled down: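 Endogenous transcription factor activity was sensed in human HepG2 liver cells through transfected cis-promoter reporter units. After 24 h of dosing, total RNA was reverse-transcribed and reporter cDNA resolved by capillary electrophoresis.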

Assay [3] can be described thus: ATG_M_61_CIS: Attagene CIS-FACTORIAL HepG2 Assay for M61 Transcription Factor (Internal Marker) (AID 2282937). The conditions noted are these: HepG2 Attagene CIS-FACTORIAL M61 internal marker reporter; actives raise or lower the signal. The method, boiled down: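 Readout is reporter mRNA by RT-PCR, fluorescent primer extension and capillary electrophoresis, with gain or loss fitted relative to DMSO. Transfected HepG2 cells carrying endogenous-TF-driven cis reporters were exposed to chemicals for 24 hours.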

A short description of assay [4]: ATG_EGR_CIS: Attagene CIS-FACTORIAL HepG2 Assay for human Early Growth Response 1 (EGR1) (AID 2282938). The conditions noted are these: HepG2 Attagene CIS-FACTORIAL EGR reporter mRNA; actives raise or lower the signal. The method, boiled down:
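After 24 h compound exposure, RNA from reporter-transfected HepG2 cells was reverse-transcribed, PCR-amplified, fluorescently labelled and resolved by capillary electrophoresis. EGR1 reporter transcript changes, up or down, were fitted against DMSO, reflecting endogenous transcription-factor activity.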

Assay [5] is described as follows: ATG_M_19_CIS: Attagene CIS-FACTORIAL HepG2 Assay for M19 Transcription Factor (Internal Marker) (AID 2282939). The following applies: HepG2 Attagene CIS-FACTORIAL M19 internal marker reporter; actives raise or lower the signal. The method, boiled down:
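Readout: fluorescent reporter-transcript fragments by capillary electrophoresis after RT-PCR. Human HepG2 liver cells carried transfected MRTU constructs reporting endogenous transcription-factor activity; exposure 24 h. Gain or loss of signal fitted relative to DMSO.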

A short description of assay [6]: ATG_ERE_CIS: Attagene CIS-FACTORIAL HepG2 Assay for Estrogen Response Element (ERE) (AID 2282940). The following applies: HepG2 ERE cis-reporter, Attagene RNA transcript; actives raise or lower the signal. The method, boiled down:
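Readout: reporter mRNA induction by RT-PCR, FAM-labelled primer extension, HpaI digestion and capillary electrophoresis, 24 h after dosing transfected HepG2 cells. Endogenous transcription factors act on cis-element-regulated reporters. Gain or loss fitted against DMSO.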

The nature of assay [7]: ATG_Ets_CIS: Attagene CIS-FACTORIAL HepG2 Assay for human Erythroblast Transformation Specific (ETS) (AID 2282941). The following applies: HepG2 ETS cis-reporter transcription, actives raise or lower the signal. The method, boiled down:
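Multiplexed reporter transcript profiling: HepG2, 24 h treatment, total RNA to cDNA, PCR, 6-FAM labelling, HpaI cut, capillary electrophoresis. Gain- or loss-of-signal fitted against DMSO.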

The target of assay [8] is Hepatocyte nuclear factor 3-beta (Homo sapiens) (UniProt Q9Y261). The experiment in a line: ATG_FoxA2_CIS: Attagene CIS-FACTORIAL HepG2 Assay for human Forkhead box A2 (FOXA2) (AID 2282942). The following applies: HepG2 cis-reporter transcription factor activity, 24 h; actives raise or lower the signal. The method, boiled down:
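Endogenous transcription factor activity is captured via cis-element-driven reporter transcripts in transfected HepG2. Total RNA taken at 24 h post-dosing; labelled RT-PCR products resolved by capillary electrophoresis. Gain or loss fitted versus DMSO.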

Assay [9] in a line: ATG_FoxO_CIS: Attagene CIS-FACTORIAL HepG2 Assay for human Forkhead box O (FoxO) (AID 2282943). The following applies: HepG2 Attagene cis-reporter, FoxO element, mRNA; actives raise or lower the signal. The method, boiled down: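 HepG2 cells transiently transfected with cis-promoter-driven multiple reporter transcription units; 24 h after chemical dosing, reporter mRNA quantified by RT-PCR, fluorescent primer extension, HpaI digestion and capillary electrophoresis. Bidirectional fitting versus DMSO baseline.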

Assay [10] is described as follows: ATG_GATA_CIS: Attagene CIS-FACTORIAL HepG2 Assay for human GATA Binding Protein (AID 2282944). The conditions noted are these: HepG2 GATA cis-element reporter, Attagene multiplex mRNA; actives raise or lower the signal. The method, boiled down:
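Read-out: fluorescent reporter mRNA fragments resolved by capillary electrophoresis after RT-PCR. Human liver HepG2 cells carried transiently transfected cis-regulated reporter constructs; chemicals incubated 24 h; gain or loss of signal fitted relative to DMSO.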

Assay [11] can be described thus: ATG_GLI_CIS: Attagene CIS-FACTORIAL HepG2 Assay for human Zinc Finger Protein GLI1 (AID 2282945). The following applies: HepG2, Attagene cis-factorial reporter mRNA, GLI element; actives raise or lower the signal. The method, boiled down: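 HepG2 cells transiently transfected with cis-promoter multiplexed reporter units report endogenous transcription factor activity. After 24 h chemical exposure, reporter mRNA was quantified by RT-PCR, 6-FAM labelling, HpaI digestion and capillary electrophoresis, with bidirectional fitting against DMSO.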

Assay [12] has as its target Bile acid receptor (Homo sapiens) (UniProt Q96RI1). The experiment in a line: ATG_IR1_CIS: Attagene CIS-FACTORIAL HepG2 Assay for human Nuclear Receptor Subfamily 1 Group H Member 4 (NR1H4), IR1 submotif (AID 2282946). The conditions noted are these: IR1 reporter transcription, actives raise or lower the signal. The method, boiled down:
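Readout: reporter transcript levels by RT-PCR with fluorescent capillary electrophoresis, from HepG2 cells transiently transfected with multiplexed cis-regulated reporters and dosed 24 h. Gain- or loss-of-signal fitted versus DMSO negative control.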

Assay [13] can be described thus: ATG_GRE_CIS: Attagene CIS-FACTORIAL HepG2 Assay for human Glucocorticoid Response Elements (GRE) (AID 2282947). The following applies: HepG2 GRE cis-reporter, Attagene multiplex mRNA; actives raise or lower the signal. The method, boiled down: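 Cells (HepG2) bearing transfected cis-promoter reporter transcription units were treated with chemical for 24 hours. Reporter mRNA was measured via RT-PCR with capillary electrophoresis, and activity was fitted in both directions relative to DMSO.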

Assay [14] is described as follows: ATG_ISRE_CIS: Attagene CIS-FACTORIAL HepG2 Assay for human Interferon Regulatory Factor 1 (IRF1) binding to an Interferon-Stimulated Response Element (ISRE) (AID 2282948). The following applies: HepG2 ISRE cis-reporter (Attagene), mRNA transcription readout; actives raise or lower the signal. The method, boiled down: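 Signal reflects induction or loss of ISRE-linked reporter mRNA in transiently transfected HepG2 cells after a 24 h treatment, detected by fluorescent RT-PCR fragments on capillary electrophoresis and normalised to DMSO.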

A short description of assay [15]: ATG_M_32_CIS: Attagene CIS-FACTORIAL HepG2 Assay for M32 Transcription Factor (Internal Marker) (AID 2282949).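 Further: background control marker of the multiplexed CIS panel rather than a real target.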 The following applies: HepG2 Attagene cis-factorial M32 reporter, mRNA; actives raise or lower the signal. The method, boiled down: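 HepG2 transfectants (cis-regulated reporter transcription units) dosed 24 h. Reporter mRNA by RT-PCR plus CE, analysed as gain or loss relative to DMSO.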

A short description of assay [16]: ATG_M_06_CIS: Attagene CIS-FACTORIAL HepG2 Assay for M06 Transcription Factor (Internal Marker) (AID 2282950). The following applies: HepG2 Attagene CIS-FACTORIAL M06 internal marker reporter; actives raise or lower the signal. The method, boiled down: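 Terse: HepG2, transient MRTU transfection (FuGene 6), 24 h dosing; total RNA, oligo(dT) RT, PCR, FAM label, HpaI cut, capillary electrophoresis; bidirectional fit vs DMSO baseline; background-control endpoint.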

The target of assay [17] is Hypoxia-inducible factor 1-alpha (Homo sapiens) (UniProt Q16665). The experiment in a line: ATG_HIF1a_CIS: Attagene CIS-FACTORIAL HepG2 Assay for human Hypoxia Inducible Factor 1 (HIF1A) (AID 2282951). The following applies: HepG2 Attagene cis-factorial HIF1a reporter transcription; actives raise or lower the signal. The method, boiled down:
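Activity is fitted in both directions relative to DMSO. Reporter transcripts are read by RT-PCR, fluorescent primer extension and capillary electrophoresis after 24 h chemical treatment. The cells are HepG2 carrying transiently transfected cis-element-driven reporter units responding to endogenous factors.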

Assay [18] has as its target Hepatocyte nuclear factor 6 (Homo sapiens) (UniProt Q9UBC0). Description: ATG_HNF6_CIS: Attagene CIS-FACTORIAL HepG2 Assay for human Hepatocyte Nuclear Factor 6 (HNF6) (AID 2282952). The following applies: HepG2 Attagene cis-factorial HNF6 reporter transcription; actives raise or lower the signal. The method, boiled down:
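Activity values derive from bidirectional fitting against DMSO of reporter mRNA levels, measured by capillary electrophoresis of labelled RT-PCR products from HepG2 cells exposed 24 h.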

Assay [19] is described as follows: ATG_MRE_CIS: Attagene CIS-FACTORIAL HepG2 Assay for human Metal Responsive Element (MRE) (AID 2282954). The conditions noted are these: HepG2 MRE cis-reporter transcription, Attagene multiplex; actives raise or lower the signal. The method, boiled down: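 Cells were transfected with cis-promoter reporter transcription units, then dosed for 24 h. RNA was reverse-transcribed, amplified, fluorescently labelled and resolved by capillary electrophoresis, and activity was fitted in both directions relative to DMSO.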

Assay [20] addresses Heat shock factor protein 1 (Homo sapiens) (UniProt Q00613). Description: ATG_HSE_CIS: Attagene CIS-FACTORIAL HepG2 Assay for human Heat Shock Transcription Factor 1 (HSE) (AID 2282953). The following applies: HepG2 HSE cis-reporter, Attagene RNA transcription; actives raise or lower the signal. The method, boiled down:
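Read-out: fluorescence of reporter-specific RT-PCR fragments separated by capillary electrophoresis. HepG2 carrying transfected cis-element reporter units; 24 h dosing; activity fitted in both directions relative to DMSO baseline.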

The source made the active and inactive calls. How the source made its calls: active means hit-call score of the fitted dose curve at least 0.9, where 1 is the maximum; inactive means score below 0.9.

Chain of Hepatocyte nuclear factor 3-beta (Homo sapiens) (Q9Y261 whole entry, looked up): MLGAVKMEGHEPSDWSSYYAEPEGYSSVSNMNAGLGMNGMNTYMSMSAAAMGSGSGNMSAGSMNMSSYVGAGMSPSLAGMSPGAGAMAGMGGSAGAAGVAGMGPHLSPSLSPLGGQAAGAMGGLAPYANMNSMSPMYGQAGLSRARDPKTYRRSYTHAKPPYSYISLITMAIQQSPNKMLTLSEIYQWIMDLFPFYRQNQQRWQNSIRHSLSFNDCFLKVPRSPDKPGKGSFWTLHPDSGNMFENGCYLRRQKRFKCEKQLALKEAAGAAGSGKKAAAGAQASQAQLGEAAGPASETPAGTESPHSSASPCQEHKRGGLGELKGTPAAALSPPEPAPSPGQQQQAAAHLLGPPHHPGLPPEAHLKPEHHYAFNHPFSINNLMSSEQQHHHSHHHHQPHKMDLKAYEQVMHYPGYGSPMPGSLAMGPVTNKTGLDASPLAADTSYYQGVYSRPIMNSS
Chain of Hypoxia-inducible factor 1-alpha (Homo sapiens) (Q16665 whole entry, looked up): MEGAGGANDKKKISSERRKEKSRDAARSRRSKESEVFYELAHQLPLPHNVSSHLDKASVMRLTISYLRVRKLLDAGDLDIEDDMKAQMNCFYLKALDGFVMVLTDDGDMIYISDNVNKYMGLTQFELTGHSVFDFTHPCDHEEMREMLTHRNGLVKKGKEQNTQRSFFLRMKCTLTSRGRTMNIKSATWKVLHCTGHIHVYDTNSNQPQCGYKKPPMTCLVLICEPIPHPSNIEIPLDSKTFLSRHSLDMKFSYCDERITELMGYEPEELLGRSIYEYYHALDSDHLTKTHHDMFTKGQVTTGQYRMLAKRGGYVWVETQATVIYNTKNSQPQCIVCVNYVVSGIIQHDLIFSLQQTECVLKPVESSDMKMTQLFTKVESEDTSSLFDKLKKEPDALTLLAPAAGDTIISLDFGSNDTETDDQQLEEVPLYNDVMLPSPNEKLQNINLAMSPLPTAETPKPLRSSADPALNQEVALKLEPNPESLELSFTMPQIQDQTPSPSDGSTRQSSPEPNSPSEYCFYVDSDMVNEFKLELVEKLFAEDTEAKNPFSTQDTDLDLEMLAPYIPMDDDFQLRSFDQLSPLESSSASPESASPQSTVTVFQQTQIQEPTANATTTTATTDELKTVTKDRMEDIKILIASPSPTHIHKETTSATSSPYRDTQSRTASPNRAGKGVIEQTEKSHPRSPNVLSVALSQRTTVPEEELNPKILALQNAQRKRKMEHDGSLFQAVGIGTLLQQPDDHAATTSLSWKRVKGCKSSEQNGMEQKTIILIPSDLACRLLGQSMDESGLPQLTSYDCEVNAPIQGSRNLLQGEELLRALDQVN
Chain of Bile acid receptor (Homo sapiens) (Q96RI1 whole entry, looked up): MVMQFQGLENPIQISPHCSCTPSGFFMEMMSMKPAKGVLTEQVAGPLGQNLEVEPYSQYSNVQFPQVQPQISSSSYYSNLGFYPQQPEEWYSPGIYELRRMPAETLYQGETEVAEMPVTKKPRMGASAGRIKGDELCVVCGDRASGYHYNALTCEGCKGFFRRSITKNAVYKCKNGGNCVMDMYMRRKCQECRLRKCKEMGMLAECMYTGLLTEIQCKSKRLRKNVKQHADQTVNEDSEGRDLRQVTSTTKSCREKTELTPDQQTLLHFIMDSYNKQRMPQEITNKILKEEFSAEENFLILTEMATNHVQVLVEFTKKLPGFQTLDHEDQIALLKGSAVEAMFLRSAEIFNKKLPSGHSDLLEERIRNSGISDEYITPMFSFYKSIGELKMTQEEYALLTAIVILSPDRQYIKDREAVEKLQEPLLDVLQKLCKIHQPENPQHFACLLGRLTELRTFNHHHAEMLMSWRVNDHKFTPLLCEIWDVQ
Chain of Hepatocyte nuclear factor 6 (Homo sapiens) (Q9UBC0 whole entry, looked up): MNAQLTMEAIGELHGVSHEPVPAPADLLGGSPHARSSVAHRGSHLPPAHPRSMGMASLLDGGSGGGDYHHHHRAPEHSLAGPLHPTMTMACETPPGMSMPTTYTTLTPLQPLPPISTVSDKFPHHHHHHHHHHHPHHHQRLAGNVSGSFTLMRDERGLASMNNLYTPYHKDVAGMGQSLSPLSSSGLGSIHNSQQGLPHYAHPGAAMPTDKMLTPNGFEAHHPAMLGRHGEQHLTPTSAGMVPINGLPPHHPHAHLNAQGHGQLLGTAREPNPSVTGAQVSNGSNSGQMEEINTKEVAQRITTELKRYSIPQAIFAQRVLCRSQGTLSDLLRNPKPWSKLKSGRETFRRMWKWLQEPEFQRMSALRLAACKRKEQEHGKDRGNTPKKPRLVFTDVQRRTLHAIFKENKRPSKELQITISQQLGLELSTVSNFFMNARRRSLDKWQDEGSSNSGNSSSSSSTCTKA
Chain of Heat shock factor protein 1 (Homo sapiens) (Q00613 whole entry, looked up, the tested form may be a part): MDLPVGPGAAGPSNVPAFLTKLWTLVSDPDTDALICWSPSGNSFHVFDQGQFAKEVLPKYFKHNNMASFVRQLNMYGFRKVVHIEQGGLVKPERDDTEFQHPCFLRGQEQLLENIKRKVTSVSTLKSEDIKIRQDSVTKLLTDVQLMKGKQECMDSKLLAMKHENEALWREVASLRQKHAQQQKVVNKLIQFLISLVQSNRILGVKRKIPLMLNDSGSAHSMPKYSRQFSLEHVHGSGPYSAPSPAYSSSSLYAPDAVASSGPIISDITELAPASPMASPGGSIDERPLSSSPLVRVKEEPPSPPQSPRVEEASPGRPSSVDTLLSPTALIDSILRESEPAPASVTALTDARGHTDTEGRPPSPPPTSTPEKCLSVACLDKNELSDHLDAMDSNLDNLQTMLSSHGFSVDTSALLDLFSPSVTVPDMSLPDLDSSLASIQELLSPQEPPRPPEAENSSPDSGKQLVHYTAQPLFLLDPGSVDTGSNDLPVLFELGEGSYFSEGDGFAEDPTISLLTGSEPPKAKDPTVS

For the molecule `Nc1ccc(Sc2ccc(N)cc2)cc1`, the molecule was classed as inactive in [1], in assay [2], in [3], in [4], in [5] and in assay [7]. The molecule was classed as inactive in assay [8], in assay [9], in assay [10], in assay [11], in [12] and in assay [13]. Also, the outcome in [14], in [15], in assay [16] and in assay [18] was inactive. Moreover, the AC50 in [6] is 14.4 µM (active); in [17], 45.3 µM (active); in assay [19] it was 77.3 µM (active).
For `CCOP(=S)(NC(C)C)Oc1ccccc1C(=O)OC(C)C` (configuration not stated), the result in [1], in assay [2], in assay [3], in assay [4], in [5] and in [7] was inactive. The outcome in assay [8], in assay [9], in [10], in [11], in assay [13] and in assay [15] was inactive. For the same molecule, the result in assay [16], in assay [17], in assay [18] and in assay [20] was inactive. The AC50 is 11.3 µM (active) in [6], 26.5 µM (active) in [12], 41.7 µM (active) in [14] and 59.9 µM (active) in assay [19].
Regarding `O=C(O)C1C(C(=O)O)C2(Cl)C(Cl)=C(Cl)C1(Cl)C2(Cl)Cl` (configuration not stated), the result in assay [1], in assay [2], in assay [3], in assay [4], in [5] and in assay [6] was inactive. In addition, the molecule was classed as inactive in assay [7], in [8], in assay [9], in assay [10], in assay [11] and in [12]. Also, the outcome in assay [13], in assay [14], in [15], in [16], in [18] and in [19] was inactive.
Regarding `CCOP(=S)(OCC)SCn1nnc2ccccc2c1=O`, the molecule was called inactive in [1], in [2], in assay [3], in assay [5], in assay [7] and in [8]. For the same molecule, the call in assay [9], in assay [10], in assay [11], in [12], in assay [13] and in assay [14] was inactive. The result in assay [15], in assay [16], in [17] and in assay [18] was inactive. Besides, the AC50 in assay [4] was 9.67 µM (active); in assay [6], 7.39 µM (active); in assay [20] it was 166 µM (active); in [19], 78.5 µM (active).

These data come from PubChem BioAssay (EPA / NIEHS).
